Assay outcomes from PubChem BioAssay.
FUS suppressor – rescues growth of FUS-expressing yeast | S. cerevisiae FUS-expressing, growth rescue, OD600, 24 h | Potency, µM (series often up to 76.6 µM), actives largely listed as activators | hit rate 0.24% among 390,000 | AID 1347120;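 further: plate controls were DMSO vehicle for no effect and reference control for full effect; nearly all actives have a fitted effect of over 55% in size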
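Compound concentration series was pinned onto galactose-induced FUS-expressing yeast seeded at OD 0.005. Plates sat 24hr at 30C; absorbance at 600 nm gave growth. DMSO served as background control.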
TDP-43 yeast inh – rescues yeast growth from TDP-43 toxicity | TDP-43 expressing yeast growth rescue, BacTiter-Glo, 24 h | hit rate 1.8% among 410,000 | AID 652104 | Potency, µM (doses to about 46.1 µM), inactives show at the highest dose growth rescue (activation), actives largely listed as activators; further: % of control where 0% means no effect; nearly all actives have a fitted effect of over 50% in size
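Growth rescue of TDP-43-toxic yeast measured as ATP luminescence (BacTiter-Glo). Cells grown to mid-log in raffinose, induced in galactose at OD600=0.02, exposed to compound 24 hr at 30 deg C.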
aSyn yeast inh – inhibitors of alpha-synuclein toxicity in yeast. Yeast expressing alpha-synuclein, growth rescue, BacTiter-Glo, 24 h. Potency, µM (titrated, usually from 46.1 µM), inactives show at the highest dose growth rescue (activation), usual class: activators. hit rate 0.14% among 370,000; further: % of control where 0% means no effect; nearly all actives have a fitted effect of over 65% in size
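Screening used galactose-induced yeast with toxic alpha-synuclein levels, exposed to compound for 24 hr at 30 deg C. Cell growth, read with BacTiter-Glo luminescence, gave the measured signal.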
Abeta yeast res – compounds reversing amyloid beta toxicity in yeast. yeast expressing A-beta42, growth rescue, OD600, 48 h; response scale: 0% DMSO, 100% iron-clioquinol control. Potency, µM (titrated, usually from 46.1 µM), most hits filed as activators. hit rate 0.063% among 410,000. AID 1347071; further: nearly all actives have a fitted effect of over 55% in size
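Yeast growth medium received pinned compounds, then yeast cells expressing toxic A-beta were added; plates incubated at 30 C for 48 hr. Growth read as absorbance at 600 nm, normalized to DMSO and equimolar FeCl3 plus clioquinol controls.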
Numbers without * were called inactive; i = inactive; u = inconclusive; x = not tested or not shown; [ ] = dose if it differs, or a comment. This is a sample that favours compounds with a hit; in the whole collection about 2.1% have one here. The call rests on the fitted dose curve; in most records, active means well fitted curve in the direction sought with a large enough effect; inconclusive means small, poorly fitted or top-dose-only effect, or another doubt; inactive means no such curve, though single readings can be large; an effect the other way counts as inactive or inconclusive. Potency means the concentration at half of the fitted maximal effect.

SMILES	FUS suppressor	TDP-43 yeast inh	aSyn yeast inh	Abeta yeast res
O=C(NC1CCCCN(Cc2cccc(C(F)(F)F)c2)C1=O)c1cccc(F)c1 (stereo not given)	i	x	x	x
COC(=O)CS(=O)(=O)c1nc2ccccc2nc1N1CCCCC1	i	20µM*	x	i
COc1cccc(N2CCN(CC(=O)NCc3ccccc3C)CC2)c1	i	x	x	x
CCOc1ccc(N=Nc2ccc(O)c3ncccc23)cc1	i	u	13µM*	u
CCC(NC(=O)CCc1c(C)c2cc3c(C)c(C)oc3cc2oc1=O)C(=O)N[C@@H](Cc1ccccc1)C(=O)O (stereo not given in full)	28µM*	0%	5%	i
O=C(NNC(=S)NC(=O)c1ccccc1)c1cccnc1	i	5%	-11%	i
N#Cc1cccnc1N1CCN(C(=O)c2ccc3c(c2)S(=O)(=O)c2ccccc2C3=O)CC1	i	-18%	0%	i
O=C(COc1ccccc1)Nc1nnc(-c2ccc3c(c2)CCCC3)o1	i	11µM*	10µM*	u
CC(=O)Nc1ccc(/C=C/COC(C)=O)cc1C	i	x	x	x
C[C@@H](CCCCC1(C)OCCO1)CCC(=O)N(c1ccccc1)c1ccccc1	i	x	x	x
COCCCN1C(=O)[C@H](CC(=O)NCc2ccccc2)[C@]2(C(=O)OC)CCCCC=C12	i	x	x	x
COc1ccc(-c2nc3c(C)cc(Br)cn3c2Cc2cccc(Cl)c2)cc1OC	u	32µM*	5%	i
CCn1c2ccccc2c2cc(C=NNC(=O)c3ccoc3C)ccc21	i	x	x	x
Cc1cccc(/C(N)=N/OC(=O)Cc2cccc3ccccc23)c1	i	11µM*	-29%	i
COC(=O)CC[C@H](/C=C/C(=O)OC(C)(C)C)Sc1ccc(C(C)(C)C)cc1	i	x	x	x
O=C1c2cccnc2C(=O)N1Cc1ccccc1	i	16%	-1%	i
Cc1cc(N2CCN(C(=O)Oc3ccc(-c4ccccc4)cc3)CC2)c2ccccc2n1	i	x	x	x
O=C(Nc1cccc(NC(=O)c2ccc3c(c2)OCO3)c1)c1ccccc1	i	19%	-3%	i
COc1cc2nc(N3CCCN(C)CC3)nc(N(C)C)c2cc1OC	x	x	-2%	x
CCc1nc2ccc(C(=O)Nc3cccc(OC)c3)cn2c1N(C)CCCc1ccccc1	u	35µM*	-34%	i
CCCOC(=O)c1cccc(Nc2nc(CCC)cc(=O)[nH]2)c1	u	18µM*	x	i
CNc1ccc(C=C2C=CC=C2)cc1	x	x	1%	x
Nc1nn(-c2ccccc2)c(N)c1N=Nc1ccccc1F	i	13µM*	-26%	i
C=CCNC(=O)CN(C(=O)Cc1ccc(Cl)nc1)c1cccc(Br)c1	i	x	x	x
CC(C)(C)c1cc(Cl)c(O)c(NC(=S)NC(=O)c2cccnc2)c1	i	8.9µM*	11%	u
SMILES	FUS suppressor	TDP-43 yeast inh	aSyn yeast inh	Abeta yeast res
Cc1cc(C)c2c(c1)C1C=CCC1C(C(=O)O)N2 (stereo not given)	x	x	-6%	x
O=C(Nc1nc(-c2ccc(F)c(F)c2)cs1)C1=COCCO1	i	4µM*	0%	i
N/C(=N\OC(=O)CCCOc1ccc(Cl)cc1Cl)c1ccccn1	i	14µM*	2%	i
Cc1ccc(-n2cc(-c3ccccc3)c3c(NC4CCCC4)ncnc32)cc1	i	35µM*	x	i
CC(=O)N1CCN(c2nc(-c3cccs3)nc3ccccc23)CC1	i	-17%	-2%	i
COC(=O)c1cccc(CN2C(=O)C(C)Oc3ccc(C)cc32)c1 (stereo not given)	i	18µM*	21%	i
COc1ccc(/C(N)=N/OC(=O)Cc2ccccc2OC)cc1	i	20µM*	-1%	i
Cc1nc(CS(=O)(=O)c2ccccc2)cc(Sc2ccc(Cl)cc2Cl)n1	i	13µM*	9%	i
O=C(CC(=O)c1ccccc1O)c1cccc(F)c1	x	-24%	13µM*	i
Cc1ccc(CNc2ncnc3c2cnn3-c2ccc(C)cc2C)cc1	i	35µM*	x	i
Clc1ccccc1C1=CC(c2ccco2)n2ncnc2N1 (stereo not given)	i	14µM*	-3%	i
C[C@H]1CN([C@@H](C)CO)S(=O)(=O)c2ccc(/C=C/c3ccccc3)cc2O[C@H]1CN(C)C(=O)NC1CCCCC1	11µM*	18%	7%	i
COc1ccccc1-c1oc2ccccc2c1C#CC(C)(C)O	i	16µM*	5%	i
CC(C)(C)NC(=O)C(c1cccc2ccccc12)n1c(=O)c(-c2ccco2)nc2ccccc21 (stereo not given)	u	17%	u	i
COc1cccc(NC(=O)c2nc(S(C)(=O)=O)ncc2Cl)c1	i	u	0%	i
COCCNc1nc(Oc2cccc3ccccc23)c2sccc2n1	i	16µM*	18%	i
Fc1ccc(C2Nc3cccc4cccc(c34)N2)cc1	i	-4%	-8%	i
CC1CCCC(NC(=O)c2cccc(S(=O)(=O)NCc3ccccc3)c2)C1C (stereo not given)	i	35µM*	7%	i
CC(=O)Nc1ccc(C(=O)N2c3ccccc3N=C(c3ccc4c(c3)OCO4)C2C(=O)NCc2ccccc2)cc1 (stereo not given)	13µM*	7%	-11%	i
Oc1c(C(c2ccccn2)N2CCC(Cc3ccccc3)CC2)cc(Cl)c2cccnc12 (stereo not given)	25µM*	19%[9.22 µM]	-4%	i
CCCCNc1c(-c2cccc(-c3ccc(OC)cc3)c2)nc2ccc(C)cn12	i	-93%	-72%	i
CC(C)c1ccc(NC(=O)COc2ccccc2)cc1	i	10µM*	-7%	i
CC(=O)Nc1ccc(C=CC=Cc2cccc([N+](=O)[O-])c2)cc1	x	14µM*	-52%	i
O=C(NCc1cccc(Cl)c1)c1ccc(-c2ccc(F)c(F)c2)c2ccoc12	i	0%	8%	i
C[C@]12CC[C@@H]3c4ccc(OC(=O)c5ccccc5)cc4CC[C@H]3[C@@H]1CC[C@@H]2O	i	18%	6%	i
CCCCCN1CCCCC(NC(=O)C(C)(C)C)C1=O (stereo not given)	i	x	x	x
Cc1c(OCC(=O)C(C)(C)C)ccc2c(-c3ccccc3)cc(=O)oc12	i	25µM*	2%	u
